Measurements taken from PubChem BioAssay (NCI).
The panel holds about 83,000 compounds, 20% with a hit somewhere; the sample as a whole holds those more often.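 Values shown are percent growth following 48 h exposure of cells in 96-well plates to a single concentration of compound; below 10 was considered active.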 A number with no mark means an inactive call. The source made the active and inactive calls.

Tests used:
Experiment in all cases: NCI-60 one-dose screen, 48 h (100 = growth as untreated, 0 = no growth, -100 = all killed)
Settings in all cases: 10 µM unless noted
RPMI-8226 leukemia = test system: RPMI-8226 leukemia
OVCAR-8 ovarian = test system: OVCAR-8 ovarian
OVCAR-4 ovarian = test system: OVCAR-4 ovarian
SK-OV-3 ovarian = test system: SK-OV-3 ovarian
IGROV1 ovarian = test system: IGROV1 ovarian
OVCAR-3 ovarian = test system: OVCAR-3 ovarian
HS 578T breast = test system: HS 578T breast
NCI/ADR-RES ovarian = test system: NCI/ADR-RES ovarian
T-47D breast = test system: T-47D breast
BT-549 breast = test system: BT-549 breast
MDA-MB-435 melanoma = test system: MDA-MB-435 melanoma
SW-620 colon = test system: SW-620 colon
MCF7 breast = test system: MCF7 breast
HCT-116 colon = test system: HCT-116 colon
HCC-2998 colon = test system: HCC-2998 colon
KM12 colon = test system: KM12 colon
OVCAR-5 ovarian = test system: OVCAR-5 ovarian

Compound	growth (RPMI-8226 leukemia)	growth (OVCAR-8 ovarian)	growth (OVCAR-4 ovarian)	growth (SK-OV-3 ovarian)	growth (IGROV1 ovarian)	growth (OVCAR-3 ovarian)	growth (HS 578T breast)	growth (NCI/ADR-RES ovarian)	growth (T-47D breast)	growth (BT-549 breast)	growth (MDA-MB-435 melanoma)	growth (SW-620 colon)	growth (MCF7 breast)	growth (HCT-116 colon)	growth (HCC-2998 colon)	growth (KM12 colon)	growth (OVCAR-5 ovarian)
COc1ccc(NC(=O)n2nc(/C=C\c3ccc(O)c(OC)c3)cc2/C=C\c2ccc(O)c(OC)c2)cc1	21.3%	32.8%	51.5%	60.7%	34.4%	13.6%	28.7%	23.9%	34.8%	31.4%	-36.3% (active)	27.1%	15.6%	9.13% (active)	74.9%	17.9%	–
Cc1ccc(C(=O)NCCNc2nccc(-c3c(-c4cccc(F)c4)nc4sccn34)n2)cc1	53.8%	55%	67.8%	–	23.1%	61.6%	33%	55.6%	42.4%	55.2%	41.6%	61.8%	27.2%	27%	64.2%	–	–
N#Cc1ccc(NC(=O)c2sc3nc4c(cc3c2N)C(=O)CCC4)cc1	95.7%	105%	106%	106%	113%	114%	111%	106%	95.9%	108%	97.4%	98.1%	97.4%	108%	99.2%	101%	–
COc1ccc(-c2conc2-c2ccccc2)cc1	32.7%	18.1%	47.8%	38.2%	26.2%	-28.5% (active)	7.75% (active)	6.05% (active)	52.8%	29.6%	-45.4% (active)	19.8%	16%	12.3%	19.5%	9.21% (active)	–
CCN1C(=O)N(CC)C2Nn3c(s/c(=C4\C(=O)N(CCC(C)C)c5ccccc54)c3=O)=NC21 (centres undefined)	73.7%	86%	63.5%	98.7%	63.8%	75.8%	81.4%	57.8%	36.3%	99.6%	12.5%	61.1%	15.1%	12.6%	99.8%	67.9%	–
CC1Cc2ccccc2N1NC(=O)c1ccc(Cl)c(S(N)(=O)=O)c1 (centres undefined)	101%	104%	98.7%	98.4%	98.6%	119%	107%	101%	100%	92.1%	102%	105%	92.2%	98.2%	96%	107%	–
FC(F)(F)c1cc(Nc2ccc3c(OCCCN4CCOCC4)cccc3n2)ccc1Cl	13.4%	75.5%	55.4%	–	48.4%	60.9%	55%	56.2%	48.1%	62.1%	62.7%	1.47% (active)	17.9%	10.8%	34.6%	-0.295% (active)	50.5%
Cc1cc(=O)oc2cc(OC(=O)N3CCN(C)CC3)ccc12	108%	103%	104%	–	110%	106%	99.4%	104%	105%	112%	101%	100%	89.6%	99.4%	110%	101%	–
O=C1COCCN1c1ccc(NCc2cn(C(=O)c3ccc(Cl)cc3)c3ccccc23)cc1	52.6%	66%	3.22% (active)	15.7%	-2.18% (active)	10.6%	72.9%	67%	-12.7% (active)	41.9%	92.6%	40.4%	10.1%	7.09% (active)	91%	97.1%	–
Oc1ccc(-c2nc3ccc4[nH]ncc4c3c3c2CCCC3)c2cccnc12	-6.23% (active)	9.31% (active)	10.2%	-0.881% (active)	6.65% (active)	–	-14.7% (active)	7.95% (active)	15.1%	–	-7.42% (active)	7.64% (active)	2.05% (active)	2.74% (active)	5.08% (active)	2.51% (active)	21.9%
CCOC(=O)Cn1c(=O)c2c(c3ccccc3n2C)n2nnc(-c3ccccc3)c12	136%	106%	104%	–	68.7%	109%	107%	102%	104%	114%	113%	109%	75.1%	90%	109%	104%	70.9%
COc1cc(C(=O)c2cc(C)c3[nH]c4ccc(O)cc4c3c2C)cc(OC)c1OC	8.34% (active)	27.3%	48.3%	46.5%	12.1%	-45% (active)	38.1%	8.01% (active)	38.5%	-1.57% (active)	-6.06% (active)	31.2%	11%	-5.93% (active)	20.6%	4.49% (active)	–
C#Cc1cccc(NC(=O)Nc2ccccc2NC(=O)CCl)c1	10.7% [8.25 µM]	-13.6% [8.25 µM] (active)	-33.4% [8.25 µM] (active)	–	-54.4% [8.25 µM] (active)	-74.8% [8.25 µM] (active)	-1.15% [8.25 µM] (active)	-2.56% [8.25 µM] (active)	1.49% [8.25 µM] (active)	-27% [8.25 µM] (active)	-68.7% [8.25 µM] (active)	-5.75% [8.25 µM] (active)	–	0.401% [8.25 µM] (active)	-29.4% [8.25 µM] (active)	-37.6% [8.25 µM] (active)	-26% [8.25 µM] (active)
COc1cc(CCCO)c(OC)c(OC)c1OC	112%	107%	102%	107%	109%	111%	102%	104%	99.4%	107%	102%	105%	104%	106%	103%	105%	–
CCOC(=O)c1nc(Nc2ccc(C(C)=O)cc2)sc1C	103%	103%	96.4%	107%	103%	–	105%	101%	93%	106%	100%	101%	92.9%	99.8%	114%	101%	99.5%
Cc1cc(Cl)ccc1NS(=O)(=O)c1ccc(-c2cnc(C3CC3)o2)cc1	19.3%	27.4%	40%	–	23.3%	-16.9% (active)	22.1%	6.12% (active)	49.6%	11.5%	-36.4% (active)	21.9%	12.7%	12.9%	15.9%	15.5%	27.8%
Cc1c(C(=O)N[C@@H](Cc2ccccc2)C(=O)C(=O)NCc2ccc(F)cc2)[nH]c2ccccc2c1=O	87.9%	102%	90.6%	99.6%	96.8%	–	105%	102%	103%	110%	101%	97.5%	91.2%	99.9%	93.8%	101%	104%
COc1cc(Nc2nc(NCCN)nc3cc[nH]c(=O)c23)cc(OC)c1	80%	76.3%	80.7%	–	57.8%	109%	82.5%	98.6%	122%	66.7%	69.6%	64.2%	77.2%	46.6%	79.3%	76%	67.9%
N#Cc1c(Nc2cccc(Cl)c2)sc(C(=O)c2cc3cc(Cl)ccc3o2)c1N	56.8%	67.4%	92.5%	–	-8.05% (active)	111%	105%	84.3%	73.7%	113%	86.3%	18.2%	70.2%	72.4%	105%	34.5%	86.4%
